PubChem BioAssay (Tox21)
Records with an inconclusive call do not appear. Calls of active or inactive are those of the source. Unless noted, the call rests on the fitted dose curve; in most records, active means well fitted curve in the direction sought with a large enough effect in the repeat runs; inconclusive means weak or mixed curves; inactive means no such curve, though single readings can be large; an effect the other way counts as inactive or inconclusive.

Experiments:
[1] = qHTS RealTime-Glo MT Cell Viability Assay in HEK293 cells - 8 hour (AID 1224887); further: top concentration of the series differs between compounds; nearly all actives have a fitted effect of over 50% in size
In short: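 Measured as luminescence from the same continuously cultured HEK293 wells at successive time points (0, 8, 16, 24, 32, 40 h) after compound addition. Reagent present from seeding; dosing at 5 h; incubation 37 C.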

[2] = A CellTox Green Cytotoxicity Assay to monitor cytotoxicity in HEK293 cells - 16 hour (AID 1224888); further: nearly all actives have a fitted effect of over 35% in size
In short: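 Homogeneous no-lysis format: HEK293 cell suspension mixed with CellTox Green reagent, seeded, incubated 5 h at 37 C/5% CO2, then dosed by pintool with compound in DMSO.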

[3] = qHTS RealTime-Glo MT Cell Viability Assay in HepG2 cells - 0 hour (AID 1224889); further: nearly all actives have a fitted effect of over 50% in size
In short: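 Cells + NanoLuc/prosubstrate dispensed (600 cells/well) → 5 h at 37 C/5% CO2 → compounds in DMSO transferred → 40 h incubation at 37 C, luminescence read at 0, 8, 16, 24, 32, 40 h.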

[4] = A CellTox Green Cytotoxicity Assay to monitor cytotoxicity in HepG2 cells - 8 hour (AID 1224890); further: nearly all actives have a fitted effect of over 45% in size
In short: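 Fluorescent DNA-binding dye, 600 HepG2 cells/well, 5 h preincubation then compound in DMSO; same plates read at 0–40 h, 37 C.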

[5] = qHTS assay to identify small molecule antagonists of the estrogen receptor alpha (ER-alpha) signaling pathway using the BG1 cell line in the presence of 0.1 nM 17-beta-estradiol - cell viability counter screen (AID 1259241); further: nearly all actives have a fitted effect of over 40% in size
In short: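 Live-cell protease activity (CellTiter-Fluor fluorescence, 30 min) was read in the same wells after VM7Luc4E2 cells had been exposed to compounds with 0.1 nM 17beta-estradiol for 22 hr at 37C.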

[6] = qHTS assay to identify small molecule antagonists of the androgen receptor (AR) signaling pathway using the MDA cell line in the presence of 0.5 nM R1881 - cell viability counter screen (AID 1259242); further: nearly all actives have a fitted effect of over 45% in size
In short: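 Human breast carcinoma MDA-kb2 cells, cultured without CO2, receive compounds alongside 0.5 nM (final) R1881 agonist. After 16 hr at 37C, viability is taken as live-cell protease signal.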

[7] = qHTS assay to identify small molecule HDAC inhibitors (AID 1259364); further: potency means the concentration at half of the fitted maximal effect;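 further: wild-type HCT-116 cells with endogenous class I/II HDAC activity; nearly all actives have a fitted effect of over 45% in size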; on activity change, negative = inhibition: top concentration of the series differs between compounds
In short: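 After a 2 hr compound incubation (37C, 5% CO2), HCT-116 cells seeded at 1,500/well the day before received HDAC-Glo reagent; signal read as luminescence after 30 min at room temperature.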

[8] = qHTS assay to identify small molecule HDAC inhibitors - cell viability counter screen (AID 1259365); further: series mostly up to about 92 µM; nearly all actives have a fitted effect of over 50% in size
In short: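 HCT-116 (wild type), 1,500 cells/well, overnight 37C/5% CO2; compound in DMSO 2hr; CellTiter-Glo 30min RT; luminescence read.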

[9] = qHTS assay to identify small molecule agonists of the sonic hedgehog signaling (Shh) pathway - cell viability counter screen (AID 1259366); further: nearly all actives have a fitted effect of over 50% in size
In short: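 CellTiter-Fluor fluorescence read-out, 1 hr at 37C, added after 23hr compound exposure. Cells: 3T3 Gli1-Luc, an NIH/3T3 clone with stably integrated Gli1-Luc reporter, plated 4hr before compound.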

[10] = qHTS assay to identify small molecule antagonists of the sonic hedgehog signaling (Shh) pathway - cell viability counter screen (AID 1259367); further: nearly all actives have a fitted effect of over 55% in size
In short: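 Cytotoxicity was assessed in parallel with Shh reporter activity by measuring live-cell protease fluorescence (CellTiter-Fluor) in NIH/3T3 cells stably carrying Gli1-Luc, treated with compound under conditioned medium stimulation for 23 hr plus 1 hr reagent incubation.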

[11] = qHTS assay to identify small molecule agonists of the sonic hedgehog signaling (Shh) pathway (AID 1259368; calls by dose curve;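 further: NIH/3T3-derived 3T3Gli1-Luc cells carrying a stable Gli1-driven firefly luciferase reporter; series mostly up to about 92 µM; nearly all actives have a fitted effect of over 15% in size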)
In short: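 Stable NIH/3T3 Gli1-Luc reporter clone; 24 hr cpd exposure after a 4 hr settling period; luminescence endpoint.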

[12] = qHTS assay to identify small molecule agonists of the androgen receptor (AR) signaling pathway in the presence of an antagonist - cell viability counter screen (AID 1259379);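 further: MDA-kb2 human breast cancer cells carrying an MMTV luciferase reporter; series mostly up to about 92 µM; nearly all actives have a fitted effect of over 25% in size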
In short: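 Counter screen for cell viability run in parallel with the AR agonist-mode luciferase assay. MDA-kb2 cells were co-treated with nilutamide (3.0uM final) and compounds, then incubated 16 hr at 37C, and CellTiter-Fluor fluorescence was measured.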

[13] = qHTS assay to identify small molecule agonists of the estrogen receptor beta (ER-beta) signaling pathway - cell viability counter screen (AID 1259380); further: nearly all actives have a fitted effect of over 30% in size
In short: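 In this qHTS counter screen, HEK293T cells carrying an ER-beta/UAS beta-lactamase reporter, grown in 2% charcoal-stripped FBS, received compound for 16 hr; ATP-based CellTiter-Glo luminescence was then read after 30 min at room temperature.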

[14] = biological target: Androgen receptor (Homo sapiens) (UniProt P10275); test: qHTS assay to identify small molecule antagonists of the androgen receptor (AR) signaling pathway using the MDA cell line in the presence of 0.5 nM R1881 (AID 1259243); further: nearly all actives have a fitted effect of over 50% in size
In short: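 Cells: MDA-kb2 (MMTV-luc). Stimulus: 0.5 nM R1881. Time: 16 hr, 37C, no CO2. Detection: ONE-Glo luminescence after 30 min at RT.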

[15] = biological target: Estrogen receptor (Homo sapiens) (UniProt P03372); test: qHTS assay to identify small molecule antagonists of the estrogen receptor alpha (ER-alpha) signaling pathway using the BG1 cell line in the presence of 0.1 nM 17-beta-estradiol (AID 1259244); further: nearly all actives have a fitted effect of over 50% in size
In short: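 Seeding of stripped-serum-adapted VM7Luc4E2 cells, 24 h attachment, compound transfer, then 0.1 nM final 17beta-estradiol; after 22 h incubation, ONE-Glo reagent and luminescence reading.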

[16] = biological target: Estrogen receptor beta (Homo sapiens) (UniProt Q92731); test: qHTS assay to identify small molecule agonists of the estrogen receptor beta (ER-beta) signaling pathway (AID 1259377; active means well fitted activation curve with a large enough effect in the signal ratio in the repeat runs, not every such curve was filed as active; the % refers to the signal ratio)
In short: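 Beta-lactamase reporter readout: fluorescence of LiveBLAzer B/G FRET substrate after 2 h at room temperature, following 16 h compound treatment of ER-beta-UAS-bla HEK293T cells at 37C in 2% charcoal-stripped FBS medium.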

[17] = biological target: Estrogen receptor beta (Homo sapiens) (UniProt Q92731); test: qHTS assay to identify small molecule antagonists of the estrogen receptor beta (ER-beta) signaling pathway (AID 1259378; active means well fitted inhibition curve with a large enough effect in the signal ratio in the repeat runs, not every such curve was filed as active; the % refers to the signal ratio)
In short: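 ER-beta-UAS-bla HEK293T (GripTite) cells in 2% charcoal-stripped FBS medium were preincubated 6 hr at 37C, dosed with compound, then stimulated with 1 nM E2 (final) for 16 hr; beta-lactamase reporter read by B/G FRET fluorescence after 2 hr substrate loading.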

[18] = biological target: Androgen receptor (Homo sapiens) (UniProt P10275); test: qHTS assay to identify small molecule agonists of the androgen receptor (AR) signaling pathway in the presence of an antagonist (AID 1259381; calls by dose curve; further: nearly all actives have a fitted effect of over 15% in size)
In short: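 AR antagonist background: nilutamide 3.0uM final. Cell line: MDA-kb2, MMTV-driven luciferase, responsive to both AR and GR. Exposure 16hr, 37C, no CO2; ONE-Glo luminescence.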

[19] = qHTS assay to identify small molecule phospholipidosis (PLD) inducers (AID 1259344; active means well fitted curve in the direction sought with a large enough effect; an effect the other way counts as inactive or inconclusive)
In short: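 Cells (HepG2, 900 per well) attach for 4 h, receive LipidTOX Red and compound together, incubate 24 h at 37 C, are fixed 30 min with paraformaldehyde/Hoechst, then imaged at one site per well.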

[20] = qHTS assay to identify small molecule antagonists of the sonic hedgehog signaling (Shh) pathway (AID 1259369; calls by dose curve; further: nearly all actives have a fitted effect of over 45% in size)
In short: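 Gli1 transcriptional reporter (firefly Luc) in NIH/3T3 background, conditioned-medium activated. 24hr exposure, luminescence endpoint.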
On the % scale 0 is the no-effect control and ±100 the full control effect.

Sequence of Estrogen receptor (Homo sapiens) (P03372 whole entry, looked up): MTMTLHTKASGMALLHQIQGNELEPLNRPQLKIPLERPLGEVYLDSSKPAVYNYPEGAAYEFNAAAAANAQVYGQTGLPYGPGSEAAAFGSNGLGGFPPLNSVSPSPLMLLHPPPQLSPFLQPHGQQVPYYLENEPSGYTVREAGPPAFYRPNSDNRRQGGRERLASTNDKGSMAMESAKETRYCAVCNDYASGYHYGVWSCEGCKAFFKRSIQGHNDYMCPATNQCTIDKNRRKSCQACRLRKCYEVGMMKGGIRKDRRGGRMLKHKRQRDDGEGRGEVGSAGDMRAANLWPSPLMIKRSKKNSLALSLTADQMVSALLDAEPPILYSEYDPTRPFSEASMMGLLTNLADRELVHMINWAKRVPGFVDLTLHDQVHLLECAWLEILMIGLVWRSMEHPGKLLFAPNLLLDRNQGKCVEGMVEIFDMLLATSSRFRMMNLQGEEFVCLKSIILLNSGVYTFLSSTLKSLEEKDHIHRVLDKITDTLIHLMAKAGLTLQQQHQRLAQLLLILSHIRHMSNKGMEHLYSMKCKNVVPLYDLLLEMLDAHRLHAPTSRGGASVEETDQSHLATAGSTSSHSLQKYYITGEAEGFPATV
Sequence of Androgen receptor (Homo sapiens) (P10275 whole entry, looked up): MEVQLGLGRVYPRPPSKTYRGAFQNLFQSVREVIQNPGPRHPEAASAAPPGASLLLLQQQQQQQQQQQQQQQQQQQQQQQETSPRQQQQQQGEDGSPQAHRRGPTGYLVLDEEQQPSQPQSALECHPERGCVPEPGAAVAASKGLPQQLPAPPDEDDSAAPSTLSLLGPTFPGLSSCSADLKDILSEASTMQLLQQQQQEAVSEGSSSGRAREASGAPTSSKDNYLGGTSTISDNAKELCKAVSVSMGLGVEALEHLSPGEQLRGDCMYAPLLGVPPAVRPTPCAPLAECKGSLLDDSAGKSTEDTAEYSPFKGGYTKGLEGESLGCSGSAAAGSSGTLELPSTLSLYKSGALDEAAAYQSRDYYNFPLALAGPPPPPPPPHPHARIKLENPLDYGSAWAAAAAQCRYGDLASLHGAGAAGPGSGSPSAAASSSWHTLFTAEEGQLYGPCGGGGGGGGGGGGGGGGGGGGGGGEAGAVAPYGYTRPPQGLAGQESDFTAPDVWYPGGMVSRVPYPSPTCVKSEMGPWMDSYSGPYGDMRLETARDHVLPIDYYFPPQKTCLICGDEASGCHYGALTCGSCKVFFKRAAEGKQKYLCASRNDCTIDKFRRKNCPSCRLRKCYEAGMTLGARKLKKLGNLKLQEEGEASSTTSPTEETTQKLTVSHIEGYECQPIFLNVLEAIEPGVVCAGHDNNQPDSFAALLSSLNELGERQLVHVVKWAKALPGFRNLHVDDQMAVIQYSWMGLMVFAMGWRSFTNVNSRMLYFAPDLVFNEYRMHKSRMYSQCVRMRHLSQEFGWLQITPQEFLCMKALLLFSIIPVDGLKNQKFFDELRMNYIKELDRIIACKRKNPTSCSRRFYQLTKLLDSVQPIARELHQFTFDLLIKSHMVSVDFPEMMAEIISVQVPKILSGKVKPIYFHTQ
Sequence of Estrogen receptor beta (Homo sapiens) (Q92731 whole entry, looked up): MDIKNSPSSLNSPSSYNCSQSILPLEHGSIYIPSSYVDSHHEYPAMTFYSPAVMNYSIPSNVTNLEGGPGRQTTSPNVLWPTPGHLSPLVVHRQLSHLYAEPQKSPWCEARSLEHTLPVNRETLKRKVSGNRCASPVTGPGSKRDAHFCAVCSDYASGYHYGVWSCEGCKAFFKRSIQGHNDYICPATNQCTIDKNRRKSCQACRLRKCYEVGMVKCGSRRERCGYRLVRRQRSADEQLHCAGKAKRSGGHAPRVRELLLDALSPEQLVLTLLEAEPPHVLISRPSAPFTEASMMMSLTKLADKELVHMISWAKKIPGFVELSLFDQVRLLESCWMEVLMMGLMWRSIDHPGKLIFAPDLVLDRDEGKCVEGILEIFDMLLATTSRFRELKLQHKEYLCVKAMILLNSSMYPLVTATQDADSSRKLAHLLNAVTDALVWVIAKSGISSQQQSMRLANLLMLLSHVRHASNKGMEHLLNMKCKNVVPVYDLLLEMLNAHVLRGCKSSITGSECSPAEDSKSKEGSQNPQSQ

C/C=C(\C)C(=O)OCCc1ccccc1
active: Potency [7] 27.3 µM
inactive: Potency [1] | Potency [2] | Potency [3] | Potency [4] | outcome [5] | outcome [6] | outcome [8] | outcome [9] | outcome [10] | outcome [11] | outcome [12] | outcome [13]

CC(=O)OC1CCCCC1C(C)(C)C (configuration not stated)
inactive: Potency [1] | Potency [2] | Potency [3] | outcome [5] | outcome [6] | Potency [14] | outcome [15] | Potency [7] | outcome [8] | outcome [10] | outcome [11] | Potency [16] | Potency [17] | outcome [12] | outcome [13] | outcome [18]

CCCCOCC(C)O (configuration not stated)
inactive: Potency [1] | Potency [2] | Potency [3] | Potency [4] | outcome [5] | outcome [6] | outcome [15] | Potency [7] | outcome [8] | outcome [10] | outcome [11] | outcome [12] | outcome [13]

CCNC(=O)NCc1cccc(Cl)c1
inactive: Potency [1] | Potency [2] | Potency [4] | outcome [5] | outcome [6] | outcome [15] | outcome [19] | Potency [7] | outcome [8] | outcome [10] | outcome [11] | Potency [20] | outcome [12]

CCOC(=O)CC1(C)OCC(C)O1 (configuration not stated)
inactive: Potency [1] | Potency [2] | Potency [3] | outcome [5] | outcome [6] | outcome [15] | Potency [7] | outcome [8] | outcome [10] | outcome [11] | Potency [20] | Potency [16] | Potency [17] | outcome [13]

Cc1ccc2c(c1)C(=O)c1ccccc1C2=O
inactive: Potency [1] | Potency [2] | Potency [4] | outcome [5] | outcome [6] | outcome [15] | outcome [8] | outcome [9] | outcome [10] | outcome [11] | Potency [20] | Potency [17] | outcome [12]
active: Potency [7] 1.21 µM

CN(C)CCOC(=O)C(c1ccccc1)C1(O)CCCC1 (configuration not stated)
inactive: Potency [1] | Potency [2] | Potency [3] | outcome [5] | outcome [6] | outcome [15] | outcome [19] | Potency [7] | outcome [8] | outcome [9] | outcome [10] | outcome [11] | Potency [16] | Potency [17] | outcome [12] | outcome [13]

CCn1cc(C(=O)O)c(=O)c2cnc(N3CCCC3)nc21
inactive: activity change, negative = cytotoxicity [1] 10.5% [at 6.97 µM] | activity change [2] 2.01% [at 6.97 µM, active compounds read high] | cytotoxicity increase [4] 3.53% [at 6.97 µM] | activity change, negative = cytotoxicity [5] -1.69% [at 8.39 µM] | viability change, negative = cytotoxic [6] 7.44% [at 8.39 µM] | outcome [19] | activity change, negative = inhibition [7] 0.504% [at 8.39 µM] | activity change, negative = cytotoxicity [8] 0.53% [at 8.39 µM] | viability change, negative = cytotoxic [9] -0.379% [at 8.39 µM] | viability change, negative = cytotoxic [10] -1.09% [at 8.39 µM] | activity change [11] 1.04% [at 8.39 µM] | activity change, negative = inhibition [20] 29.2% [at 8.39 µM] | activation [16] 4.52% [at 8.39 µM] | activity, negative = inhibition [17] 15.3% [at 8.39 µM] | activity change, negative = cytotoxicity [12] 0.387% [at 8.39 µM] | activity change, negative = cytotoxicity [13] 2.48% [at 8.39 µM]

O=C(CCCl)NCCc1ccccc1
inactive: Potency [1] | Potency [2] | Potency [4] | outcome [5] | outcome [6] | Potency [14] | outcome [15] | Potency [7] | outcome [8] | outcome [9] | outcome [10] | outcome [11] | Potency [20] | Potency [16] | outcome [13] | outcome [18]

CN(C)CCN(C)CCO
inactive: Potency [1] | Potency [2] | Potency [4] | outcome [5] | outcome [6] | outcome [15] | Potency [7] | outcome [8] | outcome [10] | outcome [11] | Potency [20] | Potency [16] | Potency [17] | outcome [13]

OCC1(CO)COCOC1
inactive: Potency [1] | Potency [2] | Potency [3] | outcome [5] | outcome [6] | Potency [7] | outcome [8] | outcome [10] | outcome [11] | Potency [20] | Potency [16] | outcome [12] | outcome [13]

CO[C@@]1(NC(=O)Cc2cccs2)C(=O)N2C(C(=O)O)=C(COC(N)=O)CS[C@@H]21
inactive: Potency [1] | Potency [2] | Potency [3] | outcome [5] | outcome [6] | outcome [15] | outcome [19] | Potency [7] | outcome [8] | outcome [9] | outcome [11] | Potency [20] | outcome [12] | outcome [13]
